# Measured values: the supplement of paper PMC6555819
# Tests used:
# Assay in all cases: PBM binding z-score (relative to random genomic background probes); higher = stronger binding; sequences stand for … in GC…GCGATTGACAGCGTAGAATGAAGG
# [1] = test system: LXRa:RXRa (NR concentration 270 nM, RXRa partner concentration 90 nM)
# Method in brief: (§1)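 Antibodies against each partner of ligand-free nuclear receptor dimers (one per run) detected binding on custom Agilent 4×180K protein-binding microarrays after 1 h incubation. The double-stranded probes had 34-nt variable regions carrying direct-repeat seeds, single-nucleotide variants, half-site ablations and random human genomic background sequences. Binding z-scores, from regression-normalized fluorescence, use the random background probes as reference.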
# [2] = test system: LXRa homodimer (NR concentration 270 nM)
# Method in brief: as §1
# [3] = test system: LXRb homodimer (NR concentration 270 nM)
# Method in brief: as §1
# [4] = test system: PPARa:RXRa (NR concentration 270 nM, RXRa partner concentration 90 nM)
# Method in brief: as §1
# [5] = test system: PPARg:RXRa (NR concentration 180 nM, RXRa partner concentration 90 nM)
# Method in brief: as §1
# [6] = test system: PPARg:RXRa 270nM:90nM, anti-RXR (NR concentration 270 nM, RXRa partner concentration 90 nM)
# Method in brief: as §1
# [7] = test system: PPARg:RXRa 30nM:10nM, anti-RXR (NR concentration 30 nM, RXRa partner concentration 10 nM)
# Method in brief: as §1
# [8] = test system: PPARg:RXRa 90nM:30nM, anti-RXR (NR concentration 90 nM, RXRa partner concentration 30 nM)
# Method in brief: as §1
# [9] = test system: PPARg:RXRa DBDmut IVT, anti-RXR (DBD mutation: RXRa K156A/R161A, NR concentration 270 nM, RXRa partner concentration 90 nM)
# Method in brief: as §1
# [10] = test system: PPARg:RXRa IVT, anti-PPARg (NR concentration 270 nM, RXRa partner concentration 90 nM)
# Method in brief: as §1
# [11] = test system: PPARg DBDmut:RXRa IVT, anti-PPARg (DBD mutation: PPARg1 K132A/R137A, NR concentration 270 nM, RXRa partner concentration 90 nM)
# Method in brief: as §1
# [12] = test system: PPARg DBDmut IVT, anti-PPARg (DBD mutation: PPARg1 K132A/R137A, NR concentration 270 nM)
# Method in brief: as §1
# [13] = test system: PPARg homodimer (NR concentration 180 nM)
# Method in brief: as §1
# [14] = test system: PXR:RXRa (NR concentration 270 nM, RXRa partner concentration 90 nM)
# Method in brief: as §1
# [15] = test system: PXR homodimer (NR concentration 270 nM)
# Method in brief: as §1
# [16] = test system: RARa:RXR (NR concentration 270 nM, RXRa partner concentration 90 nM)
# Method in brief: as §1
# [17] = test system: RARa homodimer (NR concentration 270 nM)
# Method in brief: as §1
# [18] = test system: RARb:RXRa (NR concentration 270 nM, RXRa partner concentration 90 nM)
# Method in brief: as §1
# [19] = test system: RARb homodimer (NR concentration 270 nM)
# Method in brief: as §1
# [20] = test system: FXR:RXRa (NR concentration 270 nM, RXRa partner concentration 90 nM)
# Method in brief: as §1
Sequence,PBM binding z-score [1],PBM binding z-score [2],PBM binding z-score [3],PBM binding z-score [4],PBM binding z-score [5],PBM binding z-score [6],PBM binding z-score [7],PBM binding z-score [8],PBM binding z-score [9],PBM binding z-score [10],PBM binding z-score [11],PBM binding z-score [12],PBM binding z-score [13],PBM binding z-score [14],PBM binding z-score [15],PBM binding z-score [16],PBM binding z-score [17],PBM binding z-score [18],PBM binding z-score [19],PBM binding z-score [20]
CAGCATAGGTCAGGGCCAGTATAGGAGGAACGTT,2.57,-0.16,-0.316,3.86,2.08,1.98,0.464,0.958,0.577,1.1,-0.177,-0.223,1.42,1.36,0.189,2.17,0.463,3.89,3.19,
CGTCCAAGGTCATAGGGGGTCAGTGAAGACAGAT,7.05,4.02,8.62,6.34,7.32,7.58,4.55,6.71,3.59,5.56,5.09,6.03,6.75,6.98,6.58,7.02,4.01,5.56,5.51,
CGAACAAGGTCATCCAGGACAGTGAATACATTGA,5.83,1.43,1.27,5.9,6.4,6.17,2.72,5.1,4.74,5.07,3.54,2.64,3.58,5.44,7.22,5.39,2.04,5.19,4,
CCTACTGGGTCAAAGGTCATTGATTCCAATGCTC,,5.27,1.18,,,11.2,12.3,13,7.6,8.67,3.67,3.47,7.2,,3.3,,2.65,,5.06,7.5
TGTCAATGTTCAAAGGTAACGTAAGTATCCACAC,,-0.216,0.283,,2.34,3.47,1.61,3.32,-0.214,1.8,1.27,0.82,0.516,,-0.115,0.48,-0.4,1.09,0.732,0.202
AGAATGAGGTCATACGTAGATCAGGGAAGAAAGT,6,1.75,1.92,6.29,7.83,7.25,4.88,6.67,6.81,6.69,1.6,2.79,2.06,4.89,1.94,5.04,1.17,4.84,3.6,
CGAACTAGGTCACCCAGGACAGTGAATACATTGA,2.03,0.478,-0.274,4.82,8.33,6.66,4.23,6.12,8.48,8.55,3.12,2.38,2.12,1.88,1.13,2.54,1.21,4.25,3.34,
CATACAGGGTCGGCTAGGCCAGAGTAGGGACGGC,0.0375,-0.58,-0.356,0.514,0.288,-0.0886,-0.643,-0.513,-0.787,0.00635,-0.399,-0.0958,-0.0997,-0.0911,-0.146,0.408,-0.15,1.13,0.799,
CAAACTAGGTCACCGAAAGGTCAAAGTCCGCATG,,7.45,2.39,,,8.22,6.51,8.62,8.72,9.24,8.36,7.3,9.63,,3.23,,4.75,,5.37,7.31
TAGCCTAGGTTATGGGCCAGTATACCACGCGAAC,,-0.332,-0.441,,0.643,0.89,-0.0157,0.388,0.121,0.996,-0.249,-0.26,0.0998,-0.0911,-0.214,0.27,-0.107,0.734,0.24,-0.238
CCTACTGGGCCATTCAGAGGGCATTGATCATATG,,0.468,-0.759,,0.602,0.565,-0.432,-0.127,4.54,3.43,-0.276,-0.131,0.0332,,-0.0942,0.0322,-0.556,1.09,1.27,-0.338
CCTACTGGGCCAAAGGTGATTGATTCCAATGCTC,,-0.216,-0.106,,8.87,7.96,7.6,8.66,5.69,5.36,0.238,0.204,0.439,0.0253,-0.311,0.327,-0.309,0.815,0.601,-0.0621
TCTAGTCGGTCAAAGGTCACACACTCGAAATGCG,,5.28,2.21,,,10.2,11.1,11.4,5.17,6.92,1.34,1.59,5.59,6.26,1.5,,2.61,5.34,5.22,6.97
CGAACTAGGTCATCCAGGTCAGTGAATACATTGA,,1.02,-0.0563,,7.77,6.49,4.46,6.24,8.34,8.34,6.69,1.38,4.66,3.99,7.58,3.63,1.17,4.3,4.14,5.02
CAAACTAGGTCAAAAGGTCAAAGTCCGCTTCCCG,,6.17,2.63,,10.2,8.73,7.62,9.1,8.5,8.17,1.83,1.09,7.65,6.71,2.96,,5.47,,6.38,7.44
TAGCCTAGGTCATTCAGGGGCCACTATAGAAAGC,,1.27,1.1,,2.63,2.83,0.439,2.09,2.08,3.19,0.203,-0.136,2.11,3.08,-0.109,4.13,0.262,4.11,3.28,4.76
